Experimental data: PubChem BioAssay AID1259309 (ICCB-Longwood Screening Facility, Harvard Medical School, 2017)
Several values for one entry are separate records, joined by “and”; a condition that tells them apart may be missing. Equal values may be shown once. In all, about 330,000 compounds went through this assay and about 1,800 (0.55%) were called active. No stated cut-off is given here; in the data, active means growth inhibition above about 68%; inactive means the rest. The full list was thinned out, with actives kept by preference. Some structures have more than one record in an assay (separate samples or runs), and their calls can disagree.

Assay: growth inhibition of ugtP-null S. aureus, primary screen, RN4220 ugtP deletion, OD600 (AID 1259309);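 further: plate controls were untreated wells for no effect and antibiotic for full effect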
Conditions: 16 h, stronger effect = higher value

SMILES	growth inhibition
CC(=NOC(=O)c1ccc(F)cc1)c1sc(-c2ccccc2)nc1C	-1.32% (inactive)
CC(=NNC(=O)c1c(-c2ccccc2Cl)noc1C)c1cccc(NC(=O)C(C)C)c1	-1.85% (inactive)
CC(=NOCC(=O)OCC(=O)Nc1cc(S(C)(=O)=O)ccc1Cl)c1ccc2c(c1)OCO2	4.9% (inactive)
OCCC1CC(O)C(O)[C@]2(Cc3ccccc3O2)O1 (stereo not given in full)	-11.4% (inactive) and -1.82% (inactive) and 6.13% (inactive)
O=c1c2nnn(-c3ccccc3)c2ncn1CC=Cc1ccccc1	12.1% (inactive)
COC(=O)NN=Cc1cc(Br)ccc1OCc1ccccc1	20.2% (inactive)
O=C(CSc1nc2ccccc2c(=O)n1-c1ccc(F)cc1)NC1CC1	2.6% (inactive)
CCCC12CN3CCN(CC(C3)C1=NNC(=O)Nc1ccccc1)C2	1.17% (inactive)
Oc1ccc(C=NNc2cccc3cccnc23)c(O)c1	3.39% (inactive)
N#Cc1ccc(CSc2ncccn2)cc1	7.1% (inactive)
CCC(=O)CC(c1ccc([N+](=O)[O-])cc1)c1c(O)c2ccccc2oc1=O (stereo not given)	12% (inactive)
CC(C)(C)c1cc(C(=O)NN=Cc2ccccn2)n[nH]1	4.75% (inactive)
CC1=CC(=C(C#N)c2nc3ccccc3s2)C=C(C)N1c1ccc(F)cc1F	3.53% (inactive)
OCCNc1nc(Nc2ccc(Cl)c(Cl)c2)nc2ccccc12	-40.3% (inactive)
CC(C)(C=NO)/[N+]([O-])=C/c1ccco1	3.75% (inactive)
CC(C)CNC(=S)NC(=O)c1ccc(Cl)cc1	91.1% (active)
Cc1ccnc2nc(C(=O)Nc3nnc(-c4ccccc4)o3)nn12	12.9% (inactive)
CCOC(=O)N=C(NC(=O)Nc1ccc(C(=O)OCC)cc1)OC	0.614% (inactive)
COc1ccc(NS(=O)(=O)c2ccc(NC(=S)NC(=O)CC(C)C)cc2)cc1	88% (active)
CCn1c2c(c3ccc(OC)cc31)CCCC2=O	95.9% (active)
OCCC1CC(O)C(O)[C@@]2(CCCc3ccccc3O2)O1 (stereo not given in full)	-2.74% (inactive) and 36.1% (inactive) and 95.4% (active)
O=C(Cc1ccccc1)NNC1CC(=O)N(c2ccc(Br)cc2)C1=O (stereo not given)	-0.3% (inactive)
Cc1ccc(OC(=O)c2ccccc2C(=O)OCC(F)(F)C(F)F)cc1	14.2% (inactive)

SMILES	growth inhibition
O=C1C(=O)N(CC2COc3ccccc3O2)c2ccccc21 (stereo not given)	-2.06% (inactive)
CCOc1ccc2ccccc2c1C=NNC(=O)CNC(=O)C(c1ccccc1)c1ccccc1	22.4% (inactive)
CC(CC(=O)Nc1ccccn1)=NNC(=O)C(=O)Nc1cccc(C)c1	3.99% (inactive)
COc1ccc(-c2nnc(NC(=O)CS(=O)(=O)c3ccc(Cl)cc3)o2)c(OC)c1	46.4% (inactive)
COc1ccc(S(=O)(=O)Nc2cccc3c2OC(CN(C)Cc2ccc(Cl)c(Cl)c2)C(C)CN(C(C)CO)C3=O)cc1 (stereo not given)	11.2% (inactive)
Fc1cccc(C=NN=Cc2cccc(F)c2)c1	2.16% (inactive)
CCCc1cc(-c2nc(-c3ccc(C)cc3)cs2)ccn1	16.9% (inactive)
O=C(NC(=S)Nc1cccc2c(O)cccc12)c1cccc(Br)c1	99.6% (active)
Cc1cccc(NC(=S)NN=C(c2ccccc2)C(C)C)c1	36.3% (inactive)
Nc1scc[n+]1Cc1cccc2cccnc12	3.29% (inactive)
CCCn1c(=O)c(-c2ccccc2)c(O)c2ccccc21	10.2% (inactive)
Cc1nnsc1C(=O)NN=Cc1ccccc1Cl	0.586% (inactive)
Cc1cccc(-n2c(C)cc(C=NNC(=O)c3ccco3)c2C)c1	-2.71% (inactive)
O=C(COc1ccccc1)NCC(=O)NN=C/C=C/c1ccccc1	2.76% (inactive)
O=C(c1cccc([N+](=O)[O-])c1)N1CCN(Cc2ccccc2)CC1	9.07% (inactive)
N#CC(=C(O)CCl)c1nnc2n1CCCCC2	4.05% (inactive)
CSc1ccc(C2=CC(=O)CC(c3ccc(F)cc3)C2)cc1 (stereo not given)	-1.01% (inactive)
CCCCCN1CC(O)=C(c2ccccc2)C1=N	2.59% (inactive)
Cc1ccc(OCC(=O)NCCCNC(=O)c2ccco2)cc1C	-2.8% (inactive)
O=S1(=O)C[C@@H]2N=C(NN=Cc3ccccc3)S[C@@H]2C1	-0.808% (inactive)
Cc1cc(C(=O)NN=C2CCCC(C)C2)n[nH]1 (stereo not given)	1.57% (inactive)
O=C(Nc1ccccc1)c1nnsc1S(=O)(=O)c1ccc(Cl)cc1	100% (active)
CC(CC(=O)N1CCN(C=O)CC1)=NNC(=O)c1ccc(Cl)cc1	3.18% (inactive)

SMILES	growth inhibition
Cc1cc(C(=O)NNC(=S)Nc2ccccc2C)cs1	-0.4% (inactive)
COc1cc(C(c2c(O)c3ccccc3oc2=O)c2c(C)n(C)n(-c3ccccc3)c2=O)ccc1O (stereo not given)	82.9% (active)
Cc1ccc(-c2csc(-c3c[nH]c4ccccc34)n2)cc1	89.5% (active)
Cc1cc(Nc2ccc(Br)cc2)nc2ccccc12	84.1% (active)
O=C(NC(=S)Nc1ccc(S(=O)(=O)Nc2ncccn2)cc1)c1cccc(Br)c1	-8.14% (inactive)
COC(=O)C1=C(C(=O)OC)C2N(C)c3ccccc3[C@@]23CC(C(=O)OC)N(C(C)=O)C3=N1 (stereo not given in full)	3.76% (inactive)
c1ccc2c(C[n+]3csc4ccccc43)cccc2c1	95.1% (active)
C[C@]12CCC3c4ccc(O)cc4CCC3C1CCC2OC(=O)CCC(=O)O (stereo not given in full)	1.18% (inactive)
COc1cc(C=NNC(=O)CC#N)ccc1Oc1nc(Cl)ncc1F	-1.11% (inactive)
O=C(NN=Cc1cccnc1)C1CC1(c1ccccc1)c1ccccc1 (stereo not given)	9.47% (inactive)
CC(C)C(NC(=O)c1ccc(Cl)cc1)C(=O)O (stereo not given)	0.934% (inactive)
COc1ccc2c(c1)C(=O)CC(c1ccccc1)O2 (stereo not given)	6.73% (inactive)
COc1ccc(CCNC(=O)C(Sc2ccccn2)c2ccccc2)cc1OC (stereo not given)	9.85% (inactive)
CCC1C/C(=C/c2cccs2)C(=O)/C(=C/c2cccs2)C1 (stereo not given)	94.7% (active)
CON=CCC(=O)c1cnc(-c2ccc(Cl)cc2)s1	87.5% (active)
S=C(Nc1ccccc1)Nc1ccc2ccccc2c1	-7.81% (inactive)
O=C(Nc1ccc2ccccc2c1)Nc1ccc2snnc2c1	94.2% (active)
Cc1nnc(SCC(=O)Nn2cnnc2)s1	-2.34% (inactive)
COc1cccc(C=NNc2ncnc3c2ncn3Cc2ccccc2)c1O	2.15% (inactive)
Cc1cc(C(=O)CCl)c(C)n1CC1COc2ccccc2O1 (stereo not given)	90.8% (active)
O=C(C(=NO)n1cncn1)c1ccc(Cl)cc1Cl	18.1% (inactive)
Fc1ccc(-c2ccc(C=Nn3cnnc3)o2)cc1	3.75% (inactive)
O=C(NCc1ccc2c(c1)OCO2)c1c(-c2ccsc2)sc2ccccc12	13.5% (inactive)

SMILES	growth inhibition
NC(=O)N1CCCC1C(=O)Nc1ccc(Cl)c(Cl)c1 (stereo not given)	3.8% (inactive)
C(=Nn1c2ccccc2c2ccccc21)c1ccccc1	11.7% (inactive)
N#CC(=NNc1ccc(Cl)cc1)C(=N)N1CCCCC1	-11.7% (inactive)
CSCc1cc(N2CCOCC2)nc(SCc2ccc(Cl)cc2Cl)n1	93.1% (active)
CCCCCCCCCCCCn1ccc(=N)cc1	101% (active)
Cc1ccc(C=NNC(=O)CSc2nc3ccccc3c(=O)n2-c2ccccc2)s1	-33.9% (inactive)
N#Cc1nc(-c2ccc(OCc3ccccc3)cc2)oc1NCCCN1CCOCC1	85.2% (active)
CC(=NN=C1SC(CC(=O)O)C(=O)N1c1ccccc1)c1ccc(C)cc1 (stereo not given)	7.85% (inactive)
COc1ccc(-c2csc3ncnc(N4CCN(S(=O)(=O)c5cccc(F)c5)CC4)c23)cc1	-16.7% (inactive)
COC(=O)Cc1ccc(OCC(=O)NC2CCCC2)cc1	5.86% (inactive)
O=C(CSc1nc2ccccc2c(=O)n1-c1ccccc1F)N1CCOCC1	-0.774% (inactive)
O=C1/C(=C/c2cccs2)CCC1C1CCCC1 (stereo not given)	8.34% (inactive)
Clc1ccc(Nc2ccc3ccccc3n2)cc1	-34.6% (inactive)
Cc1ccccc1NC(=S)NC(=O)Cc1ccc(Cl)cc1	67% (inactive)
COC(=O)c1ccc(SCc2ccccc2)nc1	3.84% (inactive)
Cc1cc(=O)n2[nH]c(-c3cccc(Cl)c3)cc2n1	-2.61% (inactive)
O=C(Nc1nnc(-c2ccc(Cl)cc2)o1)c1ccccc1Br	97.7% (active)
CC1CN(C(C)CO)C(=O)Cc2cc(NC(=O)C3CC3)ccc2OC1CN(C)Cc1ccc(Oc2ccccc2)cc1 (stereo not given)	9.46% (inactive)
Cc1ccsc1C=NNC(=O)c1ccncc1	-0.727% (inactive)
Cc1ccc(-c2nc(C#N)c(NCCCn3ccnc3)o2)cc1	-7.44% (inactive)
Cc1ccccc1C=Nn1c(C2CCCCC2)n[nH]c1=S	-0.971% (inactive)
